# Screens as filed in PubChem.
# UHRF1 binding: UHRF1 methylated DNA binding inhibitors, primary screen, counter-screen for MBD2 inhibitor project, biochemical, TR-FRET, human UHRF1, single concentration; AID 687016, 2013; E3 ubiquitin-protein ligase UHRF1 (Homo sapiens), Q96T88; inhibition, % at 4.4 µM; UHRF1 binding to methylated oligo; 370,000 tested, 0.75% active; in the data active = inhibition above about 21%;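 note: UHRF1 SRA domain binding a hemimethylated CpG hairpin DNA probe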
# rCAG binder: binders of r(CAG) RNA repeats, primary screen, biochemical, fluorescence; r(CAG) RNA repeat, TO-PRO-1 dye displacement fluorescence; inhibition, % at 3 µM; 370,000 tested, 1.3% active;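 active = inhibition above the plate cutoff, the mean of all test compounds on that plate plus 3 SD, cut at about 35% in these data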;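 note: higher means more dye released from RNA so lower well fluorescence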
# ABHD5-PLIN5 inh: ABHD5-PLIN5 interaction inhibitors, primary screen, cell lysate, split luciferase complementation, luminescence. Perilipin-5 (Homo sapiens) + 1-acylglycerol-3-phosphate O-acyltransferase ABHD5 (Homo …. 360,000 tested, 0.78% active. Split G. princeps luciferase complementation, 4 h. inhibition, % at 4 µM;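 active = inhibition above the mean inhibition across every tested compound plus 3 SD, cut at about 22% in these data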
# PRMT1 FP inh: PRMT1 methyltransferase inhibitors, primary screen, biochemical, fluorescence polarization. recombinant PRMT1, activity-based probe fluorescence polarization. 370,000 tested, 1.3% active. inhibition, % at 2.79 µM;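 active = inhibition above about 21% made by adding two undisclosed values, limit read from the data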
# Target sequence (Q99873 whole entry, looked up): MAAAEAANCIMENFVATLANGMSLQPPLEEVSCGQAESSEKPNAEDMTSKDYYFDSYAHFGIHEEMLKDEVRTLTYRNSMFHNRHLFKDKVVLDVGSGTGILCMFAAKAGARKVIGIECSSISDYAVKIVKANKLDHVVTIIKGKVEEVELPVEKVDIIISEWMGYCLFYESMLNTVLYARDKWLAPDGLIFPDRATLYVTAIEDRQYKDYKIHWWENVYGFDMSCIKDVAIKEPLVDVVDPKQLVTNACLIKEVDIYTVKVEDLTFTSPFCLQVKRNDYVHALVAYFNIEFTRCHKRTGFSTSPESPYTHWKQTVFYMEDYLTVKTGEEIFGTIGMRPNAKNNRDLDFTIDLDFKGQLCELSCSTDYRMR
# MBD2 inh: inhibitors of MBD2 binding to methylated DNA, primary screen, biochemical, TR-FRET, DNA-binding domain, human. MBD2 binding to methylated oligonucleotide. inhibition, % at 4.4 µM. 370,000 tested, 0.31% active. AID 686964, 2013; in the data active = inhibition above about 13%
# LEDGF integ inh: blockers of LEDGF/p75-dependent integrase strand transfer – biochemical, TR-FRET, high throughput, primary screen; HIV-1 integrase (with human LEDGF/p75); TR-FRET IN-LEDGF/p75 DNA integration, Eu/Cy5; inhibition, % at 3.7 µM; 370,000 tested, 0.64% active;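 active = inhibition above the screen-wide mean plus 3 SD, cut at about 13% in these data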;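 note: signal is the Cy5 over europium emission ratio at 671 and 618 nm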
# ABHD5-PLIN5 conf: ABHD5-PLIN5 interaction inhibitors, confirmation, biochemical, luminescence; shares compounds with ABHD5-PLIN5 inh; inhibition, % at 4 µM; 2,200 tested, 67% active; in the data active = inhibition above about 23%
# HNF4 counter: HNF4 dimerization inhibitors, counter-screen for ABHD5-PLIN5 interaction inhibitor project, biochemical, split-luciferase complementation, luminescence; shares compounds with ABHD5-PLIN5 inh; inhibition, % at 4 µM; 2,200 tested, 77% active;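 active = mean inhibition across replicate wells exceeding the computed hit threshold, cut at about 13% in these data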;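 note: light from luciferase halves that rejoin when HNF4 fusion proteins dimerize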
# PRMT1 inh conf: PRMT1 methyltransferase inhibitors, confirmation, biochemical, fluorescence polarization, triplicate; shares compounds with PRMT1 FP inh; recombinant His-PRMT1, activity-based probe fluorescence polarization; inhibition, % at 2.79 µM; 3,300 tested, 42% active; AID 687036, 2013;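 active = mean inhibition across replicates above the hit cutoff derived for the earlier primary screen, cut at about 22% in these data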
# Numbers stand for hits; n = inactive; x = no result given. In the library only some 4.1% were active in any assay of this set; here they are far more common.
SMILES,UHRF1 binding,rCAG binder,ABHD5-PLIN5 inh,PRMT1 FP inh,MBD2 inh,LEDGF integ inh,ABHD5-PLIN5 conf,HNF4 counter,PRMT1 inh conf
O=C(CSc1ncn[nH]1)c1cccc([N+](=O)[O-])c1,n,n,35,32,n,n,n,26,25
Brc1ccc2nc(-c3ccco3)c(Cc3ccsc3)n2c1,n,n,75,36,n,n,49,91,34
Cc1ccc(-c2cc(-c3nnc(SCC(=O)Nc4nccs4)n3N)[nH]n2)cc1,n,n,x,n,n,n,x,x,x
O=C1c2cccc3c(O)ccc(c23)C(=O)N1Cc1ccco1,n,n,45,158,n,n,24,53,169
COc1ccc(-c2ccc(CCC(=O)O)o2)cc1,n,n,60,58,n,n,n,64,n
Cc1ccc(C)c(NC(=O)CSc2c(C)n[nH]c2C)c1,n,n,n,n,n,n,x,x,x
O=C(OCC(=O)N1N=C(c2ccc(Cl)cc2)CC1c1ccco1)c1cccnc1 (configuration not stated),n,n,49,40,n,n,29,26,n
Fc1cccc(Cc2c(-c3ccccc3)nc3ccc(Br)cn23)c1,n,n,n,n,n,n,x,x,x
O=C(NCCCN1CCCC1)c1ccc2c(c1)N(Cc1ccc(F)cc1)C(=O)c1ccccc1S2=O (configuration not stated),n,n,n,n,n,n,x,x,x
Fc1cccc(Cc2c(-c3ccco3)nc3ccc(Br)cn23)c1,n,n,72,34,n,n,44,78,n
O=C1C=C(C2OC(CO)C(O)C2O)C(=O)N1 (configuration not stated),n,n,68,70,n,n,48,104,71
O=C1CCCC(=O)C1CS(=O)(=O)c1ccccc1,n,n,41,44,n,n,46,98,27
CCOc1ccc(/C=C2\NCCc3cc(OCC)c(OCC)cc32)cc1OCC,n,n,x,n,n,n,x,x,x
O=C1N(Cc2ccccc2)CC2(Br)COCOC12O (configuration not stated),n,n,39,90,n,n,93,102,91
CC(C)(C)OC(=O)N1CCC(c2cc(=O)n3[nH]cc(C(=O)Nc4ccc(F)c(Cl)c4)c3n2)CC1,n,n,n,n,n,n,x,x,x
Cc1ccc(C(=O)C2CCN(CC(=O)NC(C)C)CC2)cc1,n,n,x,n,n,n,x,x,x
O=C(O)CCc1ccc(-c2ccc(Br)cc2)o1,n,n,29,62,n,n,24,71,62
COC(=O)c1ccc(CCc2cc(O)c(Br)cc2O)cc1,n,n,93,103,n,n,n,48,72
CCCCN(C)C(=O)CSc1nnc(-c2cccnc2)n1C1CCCCC1,n,n,x,n,n,n,x,x,x
CCOC(=O)[C@@]12CCCC=C1N(CCc1ccc(Cl)cc1)C(=O)[C@H]2CC(=O)NCc1cccs1,n,n,x,n,n,n,x,x,x
COc1ccc(S(=O)(=O)N(C(=O)C(C)C)c2ccc3oc(=O)sc3c2)cc1,n,n,32,68,n,n,n,39,39
CCOC(=O)c1c(-c2ccc(C)o2)csc1NC(=O)CSc1nnc(C)s1,n,n,33,63,n,n,n,37,n
O=c1[nH]c(=O)n(C2OC(CO)C(O)C(O)C2O)cc1F (configuration not stated),n,n,x,n,n,n,x,x,x
O=C(Nc1ccc(N2CCOCC2)cc1)c1ccc2nc(-c3ccco3)c(-c3ccco3)nc2c1,n,n,n,n,n,n,x,x,x
CC(C)[C@H](NC(=O)c1ccco1)C(=O)N1CCC[C@H]1C(=O)NCc1ccccc1,n,n,x,n,n,n,x,x,x
SMILES,UHRF1 binding,rCAG binder,ABHD5-PLIN5 inh,PRMT1 FP inh,MBD2 inh,LEDGF integ inh,ABHD5-PLIN5 conf,HNF4 counter,PRMT1 inh conf
COc1ccc2c(c1)CNC2CS(=O)(=O)NCCc1ccccc1 (configuration not stated),n,n,x,n,n,n,x,x,x
O=C1C(Cl)=C(NCCc2ccccc2)C(=O)c2ccccc21,n,n,27,66,n,n,88,104,96
CNc1ccccc(C(=O)/C=C/c2ccccc2OC)c1=O,n,n,32,35,n,n,69,48,39
CC(C)[C@H](N)C(=O)N[C@H](C(=O)N1CCC2CCN(S(=O)(=O)c3ccccc3)CC21)C(C)C (some centres not stated),n,n,x,n,n,n,x,x,x
O=c1c2cc(N3CCOCC3)ccc2[nH]c(=S)n1Cc1ccco1,n,n,25,32,n,n,43,77,65
CCOC(=O)c1c(-c2ccc(C)o2)csc1NC(=O)CSc1nnnn1-c1ccccc1,n,n,40,73,n,n,23,62,n
O=C(c1ccc(-c2ccc([N+](=O)[O-])cc2)o1)N1CCCCCCC1,n,n,39,31,n,n,42,33,n
CCCCCCCCN1C(=O)[C@@H](CC(=O)N2CCCC2)C[C@@]2(C(=O)OC)C1=C[C@H](C(C)C)O[C@@H]2C1CC1,n,n,x,n,n,n,x,x,x
O=C(N=C1N(Cc2ccccc2)C[C@]2(C=C3CCCCC3n3c(=O)n(-c4ccccc4)c(=O)n32)N1C(=O)OCc1ccccc1)c1ccccc1 (some centres not stated),n,n,x,n,n,n,x,x,x
Fc1cccc(Cc2c(-c3ccco3)nc3c4ccccc4ccn23)c1,n,n,26,30,n,n,n,23,n
COC(=O)c1sccc1NS(=O)(=O)c1ccc(OC)cc1,n,n,n,n,n,n,x,x,x
C#CCCCN([C@H](C(=O)OC)C(C)C)S(=O)(=O)c1ccccc1Br,n,n,x,n,n,n,x,x,x
COC(=O)[C@]12C[C@H](CC(=O)NCCCN3CCCC3=O)C(=O)N(Cc3ccc(Cl)cc3Cl)C1=C[C@H](C(C)C)O[C@@H]2C1CC1,n,n,x,n,n,n,x,x,x
Cn1c(=O)c(=O)n(C)c2cc(S(=O)(=O)N3CCN(Cc4ccc(F)cc4)CC3)ccc21,n,n,x,n,n,n,x,x,x
